Measurements: PubChem BioAssay AID1159580 (chemical genetic matrix, 2015)
“And” between values parts separate entries of the source, which are not always exact repeats. Equal entries are not always repeated. Screen size: about 5,500 compounds; about 2,000 (36%) were called active. About 18% were inconclusive and are not listed. Rule as the data show it: active = normalized growth mostly below about 0.91 (no sharp cut-off); inconclusive = no clear call, values can overlap the other calls; inactive = mostly above about 0.92. The list shows a part of the results.

Test: chemical genetic growth profiling, strain panel (AID 1159580);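 also: tested at 20 µM; growth read once vehicle control cultures reached saturation at 30 °C; 1 = growth at the plate median or of vehicle wells; lower values mean less growth of the strain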
Settings: growth OD

Measured: normalized growth

COc1cccc(OC)c1OCCNCC1COc2ccccc2O1 (centres undefined)
inactive: S. cerevisiae deletion strains, locus YAL013W, strain DEP1, active compounds read low 1.02 | S. cerevisiae deletion strains, locus YAL040C, strain CLN3, active compounds read low 0.995 | S. cerevisiae deletion strains, locus YBR021W, strain FUR4, active compounds read low 0.991 | S. cerevisiae deletion strains, locus YBR229C, strain ROT2, active compounds read low 1.01 | S. cerevisiae deletion strains, locus YCL029C, strain bik1, active compounds read low 0.982 | S. cerevisiae deletion strains, locus YCL061C, strain MRC1 (second series), active compounds read low 0.999 | S. cerevisiae deletion strains, locus YDL035C, strain GPR1, active compounds read low 1.01 | S. cerevisiae deletion strains, locus YDL074C, strain BRE1, active compounds read low 1.04 | S. cerevisiae deletion strains, locus YDL101C, strain DUN1, active compounds read low 1.03 | S. cerevisiae deletion strains, locus YDL134C, strain PPH21, active compounds read low 1.01 | S. cerevisiae deletion strains, locus YDL185W, strain tfp1, active compounds read low 0.991 | S. cerevisiae deletion strains, locus YDL192W, strain arf1, active compounds read low 0.99 | S. cerevisiae deletion strains, locus YDR101C, strain arx1, active compounds read low 0.965 | S. cerevisiae deletion strains, locus YDR150W, strain NUM1, active compounds read low 1.02 | S. cerevisiae deletion strains, locus YDR162C, strain NBP2, active compounds read low 1.04 | S. cerevisiae deletion strains, locus YDR318W, strain mcm21, active compounds read low 0.966 | S. cerevisiae deletion strains, locus YDR363W, strain ESC2, active compounds read low 0.955 | S. cerevisiae deletion strains, locus YDR388W, active compounds read low 0.983 | S. cerevisiae deletion strains, locus YDR502C, strain sam2, active compounds read low 0.995 | S. cerevisiae deletion strains, locus YEL061C, strain CIN8, active compounds read low 1.01 | S. cerevisiae deletion strains, locus YER002W, strain NOP16, active compounds read low 1 | S. cerevisiae deletion strains, locus YER110C, active compounds read low 0.978 | S. cerevisiae deletion strains, locus YER155C, strain BEM2, active compounds read low 1.01 | S. cerevisiae deletion strains, locus YER167W, strain BCK2, active compounds read low 1 | S. cerevisiae deletion strains, locus YGL078C, strain dbp3, active compounds read low 0.991 | S. cerevisiae deletion strains, locus YGL086W, strain mad1, active compounds read low 0.974 | S. cerevisiae deletion strains, locus YGL248W, strain PDE1, active compounds read low 1.02 | S. cerevisiae deletion strains, locus YGR078C, strain PAC10, active compounds read low 1.03 | S. cerevisiae deletion strains, locus YGR135W, strain pre9, active compounds read low 0.975 | S. cerevisiae deletion strains, locus YGR229C, strain SMI1, active compounds read low 1.01 and 0.909 | S. cerevisiae deletion strains, locus YGR252W, strain gcn5, active compounds read low 0.907 | S. cerevisiae deletion strains, locus YHR030C, strain SLT2, active compounds read low 1.01 | S. cerevisiae deletion strains, locus YHR079C, strain IRE1 (second series), active compounds read low 0.978 | S. cerevisiae deletion strains, locus YHR094C, strain hxt1, active compounds read low 0.992 | S. cerevisiae deletion strains, locus YHR129C, strain ARP1, active compounds read low 1.01 | S. cerevisiae deletion strains, locus YHR200W, strain rpn10, active compounds read low 0.977 | S. cerevisiae deletion strains, locus YIL066C, strain RNR3, active compounds read low 1.01 | S. cerevisiae deletion strains, locus YIL073C, strain SPO22, active compounds read low 0.999 | S. cerevisiae deletion strains, locus YIL125W, strain kgd1, active compounds read low 0.97 | S. cerevisiae deletion strains, locus YIR030C, strain dcg1, active compounds read low 0.986 | S. cerevisiae deletion strains, locus YJL095W, strain BCK1, active compounds read low 0.992 | S. cerevisiae deletion strains, locus YJL134W, strain LCB3, active compounds read low 1.01 | S. cerevisiae deletion strains, locus YJL168C, strain set2, active compounds read low 0.98 | S. cerevisiae deletion strains, locus YJL187C, strain SWE1 (second series), active compounds read low 1.02 | S. cerevisiae deletion strains, locus YJR043C, strain POL32, active compounds read low 1.01 | S. cerevisiae deletion strains, locus YJR075W, strain HOC1, active compounds read low 1.01 and 0.99 | S. cerevisiae deletion strains, locus YKL009W, strain mrt4, active compounds read low 1 | S. cerevisiae deletion strains, locus YKL068W, active compounds read low 0.995 | S. cerevisiae deletion strains, locus YKL085W, strain MDH1 (second series), active compounds read low 1.03 | S. cerevisiae deletion strains, locus YKL085W, strain MDH1, active compounds read low 1.03 | S. cerevisiae deletion strains, locus YKL190W, strain CNB1, active compounds read low 1.01 | S. cerevisiae deletion strains, locus YKR001C, strain vps1, active compounds read low 0.999 | S. cerevisiae deletion strains, locus YLR039C, strain RIC1, active compounds read low 1.11 | S. cerevisiae deletion strains, locus YLR058C, strain SHM2, active compounds read low 1.02 | S. cerevisiae deletion strains, locus YLR102C, strain apc9, active compounds read low 0.983 | S. cerevisiae deletion strains, locus YLR262C, strain YPT6, active compounds read low 1.16 | S. cerevisiae deletion strains, locus YLR268W, strain sec22, active compounds read low 0.98 | S. cerevisiae deletion strains, locus YLR330W, strain CHS5, active compounds read low 1.01 | S. cerevisiae deletion strains, locus YLR342W, strain FKS1 (second series), active compounds read low 0.965 | S. cerevisiae deletion strains, locus YLR371W, strain rom2, active compounds read low 0.982 | S. cerevisiae deletion strains, locus YLR418C, strain cdc73, active compounds read low 0.983 | S. cerevisiae deletion strains, locus YML016C, strain PPZ1, active compounds read low 1.01 | S. cerevisiae deletion strains, locus YML032C, strain rad52, active compounds read low 0.96 | S. cerevisiae deletion strains, locus YML124C, strain tub3, active compounds read low 0.989 | S. cerevisiae deletion strains, locus YMR078C, strain ctf18, active compounds read low 0.985 | S. cerevisiae deletion strains, locus YMR223W, strain ubp8, active compounds read low 0.963 | S. cerevisiae deletion strains, locus YMR263W, strain SAP30, active compounds read low 1.02 and 0.998 | S. cerevisiae deletion strains, locus YMR307W, strain GAS1, active compounds read low 1.08 and 0.993 | S. cerevisiae deletion strains, locus YNL067W, strain RPL9B, active compounds read low 1.02 | S. cerevisiae deletion strains, locus YNL128W, strain TEP1, active compounds read low 1.02 and 1.01 | S. cerevisiae deletion strains, locus YNL153C, strain GIM3, active compounds read low 1.03 | S. cerevisiae deletion strains, locus YNL175C, strain NOP13, active compounds read low 1.02 | S. cerevisiae deletion strains, locus YNL197C, strain WHI3, active compounds read low 1.04 | S. cerevisiae deletion strains, locus YNL224C, strain SQS1, active compounds read low 0.999 | S. cerevisiae deletion strains, locus YNL233W, strain BNI4, active compounds read low 1.02 | S. cerevisiae deletion strains, locus YNL250W, strain rad50, active compounds read low 1.01 | S. cerevisiae deletion strains, locus YNL271C, strain bni1, active compounds read low 0.983 | S. cerevisiae deletion strains, locus YNL298W, strain CLA4, active compounds read low 0.977 | S. cerevisiae deletion strains, locus YNL307C, strain MCK1, active compounds read low 0.975 | S. cerevisiae deletion strains, locus YNL322C, strain KRE1, active compounds read low 1.02 and 0.982 | S. cerevisiae deletion strains, locus YNR052C, strain pop2, active compounds read low 0.966 | S. cerevisiae deletion strains, locus YOL006C, strain TOP1, active compounds read low 1.03 | S. cerevisiae deletion strains, locus YOL012C, strain htz1 1.66 | S. cerevisiae deletion strains, locus YOL147C, strain pex11, active compounds read low 0.991 | S. cerevisiae deletion strains, locus YOR061W, strain CKA2, active compounds read low 1.02 | S. cerevisiae deletion strains, locus YOR069W, strain VPS5, active compounds read low 1.01 | S. cerevisiae deletion strains, locus YOR083W, strain WHI5 (second series), active compounds read low 1.02 | S. cerevisiae deletion strains, locus YOR136W, strain idh2, active compounds read low 0.992 | S. cerevisiae deletion strains, locus YOR144C, strain elg1, active compounds read low 0.994 | S. cerevisiae deletion strains, locus YOR184W, strain ser1, active compounds read low 0.954 | S. cerevisiae deletion strains, locus YOR316C, strain cot1, active compounds read low 0.988 | S. cerevisiae deletion strains, locus YPL055C, strain LGE1, active compounds read low 1.07 and 0.961 | S. cerevisiae deletion strains, locus YPL241C, strain CIN2, active compounds read low 1.01 | S. cerevisiae deletion strains, locus YPR119W, strain clb2, active compounds read low 0.983 | S. cerevisiae deletion strains, locus YPR141C, strain kar3, active compounds read low 0.987 | S. cerevisiae deletion strains, locus YPR163C, strain tif3, active compounds read low 0.985 | S. cerevisiae deletion strains, locus YPR167C, strain met16, active compounds read low 0.986 | S. cerevisiae deletion strains, strain wtn01, active compounds read low 0.988 | S. cerevisiae strains, strain wild type, active compounds read low 1.01
